# Inconclusive results are not listed. Activity calls are given as the source filed them. Calls come from the whole dose curve; as a rule, active = well fitted inhibition curve with a large enough effect; inconclusive = small, poorly fitted or top-dose-only effect; inactive = flat fitted curve, though single readings scatter.
# Target: Calcium and integrin-binding protein 1 (Homo sapiens) (UniProt Q99828)
# Experiment: Primary qHTS for Identification of Calcium Integrin Binding Protein 1 (CIB1) Competitor (AID 1508620); for activity change, negative = inhibition: top concentration of the series differs between compounds
# Details: CIB1-GST / FITC-alphaIIb peptide fluorescence polarization; series mostly up to 114 µM; activity change, negative = inhibition: at the top concentration
# Outline: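 Fluorescence polarization competition: GST-tagged CIB1 (1 uM final) preincubated with compound 15 min at room temperature, then FITC-labelled alphaIIb peptide (100 nM final) added. After 15 min at room temperature, polarization read at Ex 480/Em 540.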
# % is set by controls: 0 for no effect and ±100 for the full control effect; potency is the fitted concentration of half-maximal effect.
# Sequence of Calcium and integrin-binding protein 1 (Homo sapiens) (Q99828 whole entry, looked up): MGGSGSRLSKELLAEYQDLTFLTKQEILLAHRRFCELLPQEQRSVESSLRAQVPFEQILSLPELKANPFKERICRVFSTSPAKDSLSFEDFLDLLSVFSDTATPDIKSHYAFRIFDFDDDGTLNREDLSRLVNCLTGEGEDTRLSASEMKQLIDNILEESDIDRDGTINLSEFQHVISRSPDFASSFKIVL
SMILES,"activity change, negative = inhibition",Potency
Cc1cc(C)n2ncc(C(=O)Nc3ccccc3C)c2n1,0.279% (inactive),–
O=S(=O)(c1ccsc1)N1CCN(c2nc(-c3cccs3)nc3ccccc23)CC1,1.91% (inactive),–
COc1cccc(CNc2ncnc3ccc(-c4c(C)noc4C)cc23)c1,2.69% (inactive),–
COc1ccc(C2Nc3ccccc3C(=O)N2Cc2ccc(C(F)(F)F)o2)cc1COc1c(C)cccc1C (stereo not given),1.26% (inactive),–
O=C(Nc1ncc(Cc2ccc(C(F)(F)F)cc2)s1)c1ccc(-c2cccnc2)o1,-1.49% (inactive),–
Cc1csc(CNc2ncnc3ccc(-c4ccc5c(c4)OCO5)cc23)n1,-4.53% (inactive),–
O=S(=O)(Nc1nc(-c2ccccc2C(F)(F)F)nc2ccccc12)c1ccc(-c2cccnc2)cc1,1.38% (inactive),–
Cc1ccc(S(=O)(=O)Nc2cccc3cccnc23)c([N+](=O)[O-])c1,-0.457% (inactive),–
COc1cc(-c2no[n+]([O-])c2C#N)cc(OC)c1OC,1.22% (inactive),–
COc1ccc(C2c3c(nc(CCCc4ccccc4)[nH]c3=O)Oc3ccc4ccccc4c32)cc1OC (stereo not given),3.94% (inactive),–
Cc1cc(C)n2ncc(C(=O)NCc3ccccc3)c2n1,1.05% (inactive),–
Cc1cc(N[S+](=O)([O-])c2ccc(NC(=O)Cc3ccc4c(c3)CCO4)cc2)no1,-9.3% (inactive),–
Cc1cc(C)nc(NC(=S)N2CCN(c3cncs3)CC2)c1,-11.2% (inactive),–
NC(=O)C1CCN(c2nc(-c3ccc([N+](=O)[O-])cc3)cs2)CC1,9.56% (inactive),–
Cc1ccc(Nc2nc(C#N)nc(NC3CCCC3)n2)cc1,3.33% (inactive),–
N#Cc1ccc(CSc2nc3ncc(Br)cc3[nH]2)cc1,34.4% (inactive),–
Fc1cc(Nc2nc(-c3ccncc3)nc3ccccc23)ccc1C(F)(F)F,2.78% (inactive),–
CCOc1ccc(CCN(C)C(=O)c2cc3sccc3n2Cc2ccccc2)cc1OCC,6.47% (inactive),–
Cc1cnc(-c2ccccc2C(C)C)nc1NCC1CN(c2cccnc2)C1,-5.79% (inactive),–
O=C(Nc1ccc(Cl)c(Cl)c1)Nc1nnc(NC2CCNCC2)s1,-13.3% (inactive),–

SMILES,"activity change, negative = inhibition",Potency
Cc1ccc(CN(C)c2ncnc3ccc(-c4ccc(C#N)n4C)cc23)o1,17.4% (inactive),–
CCN(CCc1cn(C)cn1)c1ncnc2ccc(-c3ccc4c(c3)OCO4)cc12,4.75% (inactive),–
CC(=O)Nc1sc2c(c1-c1ccc(N[S+](C)(=O)[O-])cc1)CCNC2,0.511% (inactive),–
Cc1ccc(N2C(=O)c3ccccc3C2=O)c(C)c1,6.62% (inactive),–
O=S(=O)(Nc1ccccc1)c1ccc(NCc2cccc(Cl)c2O)cc1,-18.9% (inactive),–
O=C(NC1CCCc2c1cnn2-c1ccc(F)cc1F)c1ccccc1 (stereo not given),3.46% (inactive),–
COc1cccc(OC)c1C1=Nn2c(nnc2-c2ccccc2O)SC1,-3.31% (inactive),–
N#Cc1c(-c2ccc(O)cc2)no[n+]1[O-],4.25% (inactive),–
O=C1CCc2cc(S(=O)(=O)Nc3cccc4ccccc34)ccc2N1,-0.814% (inactive),–
Oc1c(CN2CCCCC2)cc(COCc2ccccc2)c2cccnc12,-7.75% (inactive),–
O=C(/C=C/c1ccccc1Cl)Nc1cccc([S+](=O)([O-])Nc2ccccc2F)c1,7.32% (inactive),–
CN(C)c1ccc(-c2csc(N3CCC(C(N)=O)CC3)n2)cc1,-3.34% (inactive),–
CC(C)(C)OC(=O)N1CCN(c2ccc(NCc3ccoc3-c3ccc(C#N)cc3)cc2)CC1,3.7% (inactive),–
O=S(=O)(NC1CCC(NS(=O)(=O)c2c(F)cccc2F)CC1)c1ccc2c(c1)OCCO2 (stereo not given),1.37% (inactive),–
Clc1ccccc1CSc1nc2ncc(Br)cc2[nH]1,0.461% (inactive),–
CC(C)N1CCc2c(sc(NC(=O)Cc3ccccc3)c2-c2nc3ccccc3s2)C1,–,28.2 µM (active)
Oc1ccc(CNc2cc(Br)ccn2)c2cccnc12,-3.04% (inactive),–
Cc1ccc(NC(=O)c2ccc3c(c2)CCC(=O)N3)cc1C,-0.11% (inactive),–
Cc1cc2c(s1)c1cnn(Cc3ccc(Cl)c(F)c3)c(=O)c1n2C,3.28% (inactive),–
c1csc(CNc2ccc(N3CCCCC3)cc2)c1,0.2% (inactive),–

# — PubChem BioAssay (NCATS)
